Source: PubChem
Sampled rows, rich in hits. Any-hit rate of the full collection: about 1.2%.
Mtb betalactam = beta-lactam sensitization of Mtb H37Rv; M. tuberculosis H37Rv growth with meropenem, percent inhibition; inhibition, % at 25 µM; 0.27% of 330,000 active; AID 434955; call rule not given here;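 note: growth measured after seven days incubation then overnight dye step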
PfHsp40 yeast = compounds rescuing yeast from Plasmodium falciparum HSP40 toxicity | S. cerevisiae expressing PfHsp40, growth rescue, ATP luminescence | growth rescue, % at 12.5 µM | 0.68% of 340,000 active; in the data active = growth rescue above about 28%, passing the limit was not always enough; inconclusive = no clear call, values can overlap the other calls;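 note: yeast W303a lacking pdr1 and pdr3 grown in galactose medium; growth measured after three days at 30 °C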
BH1578 lux ind = induces V. cholerae light production without autoinducers; V. cholerae BH1578 lux reporter, luminescence, 6 h; activation, % at 18.7 µM; 0.16% of 350,000 active; AID 588436; in the data active = activation mostly above about 9.7%, no sharp cut-off; inconclusive = no clear call, values can overlap the other calls; inactive = mostly below about 3.7%
ugtP null kill = kills S. aureus RN4220 lacking UgtP | S. aureus RN4220 ugtP deletion, OD600 growth, 16 h | growth inhibition, % (concentration not given with the values) | 0.54% of 330,000 active | AID 1259309; in the data active = growth inhibition above about 68%
Sa RN4220 lethal = S. aureus RN4220 growth inhibition. OD600, 16 h. inhibition, % (concentration not given with the values). 0.33% of 330,000 active; in the data active = inhibition above about 85%
Numbers stand for hits; - = inactive; ? = inconclusive; . = not tested or not shown.

SMILES	Mtb betalactam	PfHsp40 yeast	BH1578 lux ind	ugtP null kill	Sa RN4220 lethal
CCC12CN3CC(CC)(CN(C1)C3c1cccnc1)C2=O (stereo unspecified)	-	-	17	-	-
CCCCC1NC(=S)N(C2CCCCC2)C1=O (stereo unspecified)	-	-	-	89.0	-
COc1ccc2oc(C(=O)N(C)Cc3ccc4c(c3)OCCO4)c(C)c2c1	-	-	-	-	-
Cc1ccc(C(=O)C(SC(C)(C)C)n2cncn2)cc1 (stereo unspecified)	-	467	-	-	-
O=c1c(-c2c(O)cc(O)c3c(=O)cc(-c4ccc(O)cc4)oc23)c(-c2ccc(O)cc2)oc2cc(O)cc(O)c12	-	105	-	-	-
CN(C)CCNC(=O)c1onc(CSc2ccc(F)cc2)c1C(=O)NCCN(C)C	-	34	-	-	-
Cc1nnc(SCc2c(Cl)cccc2Cl)n(N)c1=O	-	-	58	-	-
CC(C)(C)C1CCC(=O)N(CCC(Sc2ccccc2)c2ccccc2)CC1 (stereo unspecified)	.	.	.	-	-
O=C1C=C(c2ccc(F)c(Cl)c2)CC(c2ccc(F)cc2)C1 (stereo unspecified)	.	.	.	-	-
CSc1nc(Cl)c(Cc2ccc(OCC(C)C)cc2)c(N2CCOCC2)n1	-	-	-	93.6	-
Cc1ccc2nc(N3CCOCC3)c(C=O)cc2c1	-	-	-	-	-
Cc1cc2ncn(N=Cc3ccc([N+](=O)[O-])o3)c2cc1C	.	.	.	101	100
Cc1ccnc(NCc2cc(Cl)cc(Cl)c2O)c1	.	.	-	.	.
CCOc1ccc(CN(C)C(=O)CCNC(=O)c2ccco2)cc1	-	-	-	-	-
O=C(CSc1ncccn1)N1CCCc2ccccc21	-	-	-	-	-
O=C(Nc1ccccc1O)c1ccccc1O	-	-	-	-	-
CC1CN(C(C)CO)C(=O)c2cccc(NC(=O)C3CC3)c2OC1CN(C)S(=O)(=O)c1cccs1 (stereo unspecified)	.	.	.	-	-
CCOC(=O)c1c(NCC(C)C)c2ccccc2[nH]c1=O	-	-	17	-	-
CCCCCCCCCCCCCCCC[n+]1ccc(C=NO)cc1	.	.	.	100.6	100.6
Cc1cccc([N+](=O)[O-])c1NC(=O)CN(Cc1ccccc1)Cc1ccccc1	-	-	-	99	-
C=CCNC(=O)N1c2ccccc2Sc2ccccc21	-	57	-	-	-
CC1=C(C(=O)OCc2ccccc2)N2C(=O)[C@@H](NC(=O)COc3ccccc3)[C@H]2SC1	-	-	-	-	-
CCCCN1C(=N)N([C@@H](C)CN2CCC[C@H]2CN2C(N)=NC[C@H]2CC(C)C)C[C@H]1[C@H](C)CC	-	-	-	.	.
O=C(c1ccc(Cl)cc1)N1CCN(c2ccc(F)cc2)CC1	-	109.7	-	-	-
CC1(C)SC2C(NC(=O)C3(N)CCCCC3)C(=O)N2C1C(=O)O (stereo unspecified)	.	-	-	100.6	100.4
SMILES	Mtb betalactam	PfHsp40 yeast	BH1578 lux ind	ugtP null kill	Sa RN4220 lethal
CCCNC(=O)c1cc2ccccc2c(=O)o1	-	-	-	-	-
Cc1cc(C=NNC(=O)c2ccc(CN3CCOCC3)cc2)c(C)n1-c1ccccc1	.	.	.	-	-
CC1CN(C)C(C)CC1OC(=O)C(c1ccccc1)c1ccccc1 (stereo unspecified)	-	.	-	86	-
CON=C(CNC(=O)c1cccc(Cl)c1)c1ccc(Cl)cc1	.	.	.	-	-
CC(=O)N1CCCc2ccccc21	-	-	-	-	-
COc1cccc(OC)c1C(=O)Nc1ccc2c3c(cccc13)CC2	-	-	16.7	-	-
COc1cc(C=NNC(=O)Nc2ccccc2)ccc1OCCOc1ccccc1C	.	.	.	-	-
CCCOc1ccc(C=NNC(=O)c2nnn(-c3nonc3N)c2-c2cccs2)cc1OC	.	.	.	-	-
Clc1ccc2c(c1)c1cc(Cl)ccc1n2CN1CCOCC1	-	367	-	84	-
COC(=O)C1=C(c2ccccc2OCc2ccccc2)CC2CCC1N2C(=O)NCc1ccc(Cl)cc1 (stereo unspecified)	.	.	.	-	-
CCCCCCCCCCCC1=C(O)C(=O)C=C(O)C1=O	-	-	-	100	99
Cc1nc2cc(NC(=O)N3CCCCC3)ccc2n1C	-	-	-	-	-
O=C(NC(=S)Nc1ccc(N2CCOCC2)cc1)c1ccc(Cl)cc1	-	-	-	87	-
Cc1ccc(NP(=O)(Oc2ccccc2F)Oc2ccccc2F)cc1	-	-	-	-	-
CC#CC[N+](C)(C)CCCCCCCCCCCC	.	-	-	100	100
CN1CCN(c2ccc(NC(=S)NC(=O)c3cccc4ccccc34)cc2)CC1	-	-	-	95	-
CC1CC(C)CC(C)C(O)C(C#N)=CC=CCC(C2CCCC2C(=O)O)OC(=O)CC(O)C(C)C1 (stereo unspecified)	.	401	-	.	.
O=C(c1ccncc1)N1CCN(c2ccc(F)cc2)CC1	-	-	-	-	-
COc1ccc(NCC(=O)NN=C2CCc3ccccc32)cc1	.	.	.	-	-
C[N+]1([O-])C2CC(OC(=O)C(CO)c3ccccc3)CC1C1OC12 (stereo unspecified)	.	.	.	-	-
O=C(CSc1ccccn1)N1CCc2ccccc21	-	72	-	-	-
CC(NC(=O)c1cn(C)c2ccc(S(=O)(=O)N3CCCC3)cc2c1=O)c1ccc2c(c1)OCCO2 (stereo unspecified)	?	42	-	-	-
S=C1NCC(Cc2cccc3ccccc23)N1CC1CCCCC1 (stereo unspecified)	.	.	.	-	-
Cc1cc(C(=O)NN=Cc2cn(C)nc2C)c2ccccc2n1	.	.	.	-	-
CC1(C)CCC[C@]2(C)[C@H]3CC(=O)O[C@]3(C)CC[C@@H]12	-	-	-	-	-
SMILES	Mtb betalactam	PfHsp40 yeast	BH1578 lux ind	ugtP null kill	Sa RN4220 lethal
Cc1ccc(-c2cc(-c3ccccc3Cl)[nH]n2)c(O)c1	-	136	-	-	-
O=C(NCc1nc2ccccc2[nH]1)C1=CC(c2ccc(C(F)(F)F)cc2)CC(OCCCCO)O1 (stereo unspecified)	.	.	.	-	-
O=C(CN1CCN(c2ncc(C(F)(F)F)cc2Cl)CC1)NCCNc1ncc(C(F)(F)F)cc1Cl	-	293.6	-	-	-
Cc1ccc(S(=O)(=O)N2CCN(c3ncnc4scc(-c5ccccc5)c34)CC2)cc1	-	-	-	-	91
O=Cc1ccc(-c2ccccc2C(=O)O)o1	-	-	-	-	-
CC(OC(=O)n1ccnc1)C1O[C@@]2(C)CCCC1O2 (stereo partly specified)	.	.	.	-	-
